The text below walks through data of PubChem BioAssay (NCI).

Molecules are shown by their SMILES. About 83,000 compounds went through this panel and 20% of them were active in at least one assay; those are over-represented in the sample as a whole.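 Plates (96-well) were seeded with cells, treated with compound at one concentration, and incubated for 48 hours before percent growth was determined.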 A number with no mark means an inactive call. Activity calls are given as the source filed them.

The test system of the assay is COLO 205 colon. Description: NCI-60 one-dose screen, 48 h (100 = growth as untreated, 0 = no growth, -100 = all killed). The settings on record: 10 µM. The method, then: Cells are grown in 96 well plates and exposed to the test compound for 48 hours. Compounds are tested at a single concentration, which is 10^-5 M for most compounds. The reported endpoint is percent growth (GI% or GIPRCNT), where numbers from 0 - 100% represent growth inhibition, and numbers from -100% - 0 represent cell death. For example, a value of 40 represents 60% growth inhibition. A value of 0 means no net growth occurred over the course of the experiment. A value of -40 indicates 40% of cells at the beginning of the experiment died by the end of the experiment. A value of -100 means all cells are dead at the end of the experiment.
NCI-60 Human Tumor Cell Lines Screen was performed using the standard one-dose NCI protocol, which is described in more detail at https://dtp.cancer.gov/discovery_development/nci-60/default.htm.
Compounds with GIPRCNT values below 10 were considered active. Activity score was based on GIPRCNT using the following formula: […]
Score is 0 for GIPRCNT values of 100 or above, 50 for GIPRCNT values of 0, and 100 for GIPRCNT values of -100.
For `COc1ccc(/C(C#N)=C/c2ccccc2OC)cc1`, the growth is 14.2%.

On to `O=C(Nc1ccc(F)cc1)c1cc2ccccc2cc1O`, for which the growth is 95.5%.

For the molecule `COc1ccc(/C=C2\CCCC3=C2NC(N)=NC3c2ccc(OC)cc2)cc1` (stereo not given), the growth is 112%. As for `O=C(/C=C/C=C/c1c(C2CC2)nc2ccccc2c1-c1ccc(F)cc1)c1cccs1`, the growth is -55% (active).

With `Nc1ccc(-c2cccs2)cc1NC(=O)c1ccc(CCCC(=O)Nc2ccc(C3CC3N)cc2)cc1` (stereo not given), the growth is 73.9%. With `COc1cc2c(cc1NC(=O)C(Cl)Cl)-c1ccc(NC(=O)C(Cl)Cl)cc1C2`, the growth was -86.5% (active). The result for `CCN(CC)CCOC(=O)c1cc(OCc2ccccc2)c(OCc2ccccc2)c(OCc2ccccc2)c1` reads 62.1%; that for `Cc1c2c(nn1C(=O)c1nn(-c3ccc(Cl)cc3)cc1O)-c1ccccc1CC2`, -4.51% (active); that for `CCOC(=O)c1cc(C(=O)c2ccc(OC)c(OC)c2)n2c1ccc1ccc3cccnc3c12`, -2.29% (active).

As for `CCOS(=O)(=O)c1c(C(C)C)cc(C(C)C)cc1C(C)C`, the growth is 104%. Consider `O=C(CCNC(=O)c1nc(-c2ccccc2)n(-c2ccc(Cl)cc2)n1)NO`, for which the growth is 94.8%. For `CSc1nc(S(C)(=O)=O)nc2[nH]c(=O)[nH]c12`, the growth was 106%. The result for `Cc1cc(Cl)ccc1Nc1nc(C(F)(F)F)ccc1C(=O)N/N=C/c1cccc(O)c1` reads 28.2%; that for `COc1cc(-c2ccc(N=Nc3ccc4c(S(=O)(=O)O)ccc(N)c4c3O)c(OC)c2)ccc1N=Nc1ccc2c(S(=O)(=O)O)ccc(N)c2c1O`, 95.7%. On to `Nc1cc(-c2ccc(Cl)cc2)nn1-c1nc2ccccc2nc1Cc1ccccc1`, for which the growth was 109%. On to `CNC(=O)c1cn2c3c(c(N4CCN(C)CC4)c(F)cc3c1=O)OC[C@@H]2C`, for which the growth was 110%. For `COc1cc2cc(Oc3ccc(NC(=O)c4cccc(C(F)(F)F)c4)cc3)c(C)nc2cc1OC` the value was 27.2%; for `COc1cc(-c2csc(NC(=O)Nc3cc(C(F)(F)F)cc(C(F)(F)F)c3)n2)cc(OC)c1OC`, 0.569% (active); for `Cc1cc(CSc2ccccc2C(=O)N2CC=C(c3ccccc3)CC2)on1`, 107%. Turning to `CN1CCc2c(sc3nc4n(-c5ccc(Cl)cc5)c(=O)[nH]n4c(=O)c23)C1`, the growth was 108%.

For `CCCN1CN2C(=O)N3CN(CCC)CN4C(=S)N(C1)C2C34` (stereo not given), the growth was 114%. In the case of `Nc1nc(N)c(N)c(Nc2ccc(CCO)cc2)n1`, the growth is 95.5%. Turning to `O=C(NCCNC(=O)c1ccc(F)cc1)Nc1ccc(-n2cc(-c3ccncc3)c(-c3ccc(Cl)c(O)c3)n2)cc1`, the growth is -80.8% (active). In the case of `COc1cc(-c2nn(-c3cccc(NC(=O)NCCNC(=O)c4ccccc4)c3)cc2-c2ccncc2)ccc1Cl`, the growth is 2.08% (active).

For the molecule `O=C(CCc1nnc2sc(-c3cc(O)c(O)c(O)c3)nn12)c1nc2ccccc2[nH]1`, the growth was 114%. As for `CN1CCN(C2=Nc3ccccc3Oc3ccc(Cl)cc32)CC1`, the growth was 96.9%. Take `Clc1ccc(C2=NN=C3C(Cc4ccccc4)=Nc4ccccc4N3C2)cc1`: the growth is 105%. Regarding `COc1ccc(N=Nc2cc(OC)c(OC)c(OC)c2)cc1`, the growth is 87.2%. For the molecule `CCN(CC)CCNc1ccc(C)c2sc3cc(Cl)ccc3c(=O)c12`, the growth is -67.3% (active).

As for `CN(C)CCCOc1cccc(NC2=C(Cl)C(=O)C(Nc3cccc(OCCCN(C)C)c3)=C(Cl)C2=O)c1`, the growth is -79.7% (active).

Regarding `COc1ccc(C(=O)N/N=C/c2cc(C(F)(F)F)ccc2Cl)cc1`, the growth is 104%. Take `CCN(CC)CCCC(C)Nc1c2ccc(Cl)cc2nc2ccc(OC)cc12` (stereo not given): the growth is -71.9% (active).

Consider `COc1cc(/C=C/c2cc(/C=C/c3ccc(O)c(OC)c3)n(C(=O)Nc3ccc(C)cc3)n2)ccc1O`, for which the growth is -25.8% (active).

Turning to `O=C1c2ccccc2C(=O)c2c1ccc(C(Br)Br)c2Cl`, the growth was -33.4% (active). On to `C[C@]12CC[C@@H]3c4ccc(O)cc4CC[C@H]3[C@@H]1CC[C@@H]2NS(=O)(=O)c1ccc(C(F)(F)F)cc1`, for which the growth was 9.34% (active).

Take `C=CCn1c(SCC(=O)Nc2ccc(C(=O)/C=C/c3ccc(OC)cc3)cc2)nnc1-c1ccc(OC)c(OC)c1`: the growth is 114%. On to `NC1=CC(=O)C(=O)c2cccnc21`, for which the growth is 98.7%. For the molecule `CCN(CC)CC(=O)N(CC)c1ccc(C)c(Cl)c1`, the growth is 101%.

As for `CCCCCCCCCCCC[n+]1c(C)cc(N)c2ccccc21`, the growth was -66.7% (active).

`CN(C)CCCOc1ccc(OCCCN(C)C)c2c1C(=O)c1ccccc1C2=O`: the growth was -57.9% (active).
